Bioassay records from PubChem BioAssay.
Tau ThT inhib – tau fibrillization inhibition (ThT binding); recombinant tau K18 P301L, heparin-induced fibrillization, ThT fluorescence; 2.1% of 270,000 active; P10636; Potency, µM (doses to about 57.4 µM), for the others: at the highest dose activity, negative = inhibition, usual class: inhibitors; also: nearly all actives have a fitted effect of over 55% in size
Target sequence (P10636 561-689 P618L limits assumed): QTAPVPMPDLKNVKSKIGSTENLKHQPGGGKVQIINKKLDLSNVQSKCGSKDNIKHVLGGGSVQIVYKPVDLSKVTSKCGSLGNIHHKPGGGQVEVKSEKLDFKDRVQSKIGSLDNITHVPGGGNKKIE
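Heparin-induced fibrillization of the P301L-mutant K18 repeat-domain fragment of human tau was followed by ThT binding in quantitative high-throughput format.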
NPSR antag – antagonists of human neuropeptide S receptor cAMP signaling; 1% of 220,000 active; Q6W5P4; CHO-NPSR cells, cAMP TR-FRET, antagonist mode; AID 1461; Potency, µM (top dose mostly 38.3 µM), inactives show top-dose activity change, negative = inhibition, actives largely listed as inhibitors; also: nearly all actives have a fitted effect of over 50% in size
Target sequence (Q6W5P4 whole entry, looked up): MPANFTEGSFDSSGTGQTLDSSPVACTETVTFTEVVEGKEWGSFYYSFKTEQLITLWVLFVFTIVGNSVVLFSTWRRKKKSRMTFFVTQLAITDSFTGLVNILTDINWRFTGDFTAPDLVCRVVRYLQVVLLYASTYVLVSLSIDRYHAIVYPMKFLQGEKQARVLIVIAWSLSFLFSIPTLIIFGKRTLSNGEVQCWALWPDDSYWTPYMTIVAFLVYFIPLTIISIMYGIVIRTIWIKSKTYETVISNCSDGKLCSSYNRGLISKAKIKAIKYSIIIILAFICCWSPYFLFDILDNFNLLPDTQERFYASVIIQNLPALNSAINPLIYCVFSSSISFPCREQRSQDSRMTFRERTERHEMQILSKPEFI
HPGD block – HPGD (human) dehydrogenase inhibition. P15428. purified HPGD, NADH fluorescence kinetic, PGE2 substrate. Potency, µM, for the others: top-dose activity change, negative = inhibition, usual class: inhibitors. 4.3% of 150,000 active. AID 894; active = well fitted inhibition curve with a large enough effect, not every such curve was filed as active; inconclusive = small, poorly fitted or top-dose-only effect, or another doubt; inactive = no such curve, though single readings can be large or run the other way
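NADH formation kinetics: reaction with 30 uM PGE2 and 1 mM NAD+ (final), 20 nM enzyme, Tris-HCl pH 8 with Tween 20, after 15 min compound preincubation at room temperature. Fluorescence change, last versus first of five reads.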
ALDH1A1 inh – inhibitors of human aldehyde dehydrogenase 1A1. P00352. Purified ALDH1A1, NADH fluorescence, propionaldehyde substrate. Potency, µM (doses to about 75.3 µM), without a hit: at the top dose activity, negative = inhibition, hits mostly inhibitors. 7.3% of 220,000 active; active = well fitted inhibition curve with a large enough effect, not every such curve was filed as active; inconclusive = small, poorly fitted or top-dose-only effect, or another doubt; inactive = no such curve, though single readings can be large or run the other way;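 also: plate controls were no enzyme wells and a reference inhibitor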
Tau FP inhib – inhibitors of human tau fibril formation; P10636; K18 P301L tau heparin fibrillization, Alexa594 FP, 6 h; Potency, µM (series often up to 57.7 µM), for inactives: at the top dose activity, negative = inhibition, hits mostly inhibitors; 0.39% of 280,000 active; AID 1468; also: nearly all actives have a fitted effect of over 55% in size
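K18 P301L tau (15 uM unlabeled/0.24 uM Alexa 594-labeled, final) + compound + heparin 20 uM final; 100 mM NaOAc pH 7; 6 hr 37 C; ThT 30 uM final added, 1 hr RT; FP ex 555/em 632 nm.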
Tau fluor counter – counter-screen for tau fibril formation inhibitors; tau K18 P301L Alexa594 fluorescence, heparin fibrillization; 0.93% of 280,000 active; Potency, µM (doses to about 57.7 µM), without a hit: top-dose activity change, negative = decrease; AID 1463; also: nearly all actives have a fitted effect of over 55% in size
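Human tau K18 P301L (15 uM unlabeled, 0.24 uM Alexa 594-labeled) in 100 mM sodium acetate pH 7 with 20 uM heparin, 6 hr at 37 C. ThT 30 uM added, 1 hr ambient; Alexa 594 FP and total fluorescence read at 555/632 nm.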
Active calls of the source: *; ? = inconclusive; . = no result given; ! = not active in a repeat; [ ] = dose if it differs, or a comment. The list is not random: actives were taken first. Their share in the collection is about 9.5%. Unless noted, calls follow the shape of the dose curve; as a rule, active = well fitted curve in the direction sought with a large enough effect; inconclusive = small, poorly fitted or top-dose-only effect, or another doubt; inactive = no such curve, though single readings can be large; an effect the other way counts as inactive or inconclusive. Unless noted, % is scaled to controls: 0 for no effect and ±100 for the full control effect; potency is read from the fitted curve at half-maximal effect.

SMILES	Tau ThT inhib	NPSR antag	HPGD block	ALDH1A1 inh	Tau FP inhib	Tau fluor counter
CCn1c(SCC(=O)Nc2nc(-c3ccc(C)cc3)cs2)nnc1-c1ccccc1O	-10%	-25%[46.1 µM]	-11%	6%	?	?
COc1ccc(C(=O)NC(=S)NNC(=O)[C@H]2C[C@@H]2c2ccccc2)cc1OC	-13%	-8%	.	?	2%	-21%
COC(=O)C1CCN(S(=O)(=O)Cc2ccccc2)CC1	?	?	22µM*	?	-6%	-7%
C/C(=N\S(=O)(=O)c1ccc(C)cc1)N1CCN(S(=O)(=O)c2ccccc2)C1	-12%	0%[46.1 µM]	-10%	4µM*	0%	-11%
Cc1ccc(-c2nc3cc(NC(=O)C(C)C)ccc3o2)cc1	9%	?	?	?	-6%	7%
O=C(N/N=C/c1ccc([N+](=O)[O-])o1)c1cc2ccccc2o1	.	-30%	.	.	4%	-23%
O=C1CS/C(=N/N=C/c2ccco2)N1Cc1ccc(F)cc1	.	-1%	.	.	-1%	-19%
O=C(NCCc1ccccc1)c1ccc(-c2ccc(F)cc2)o1	-9%	-22%	.	?	10%	-18%
CCn1c(CNC(=O)c2ccc(OC)cc2)nnc1SCC(=O)Nc1ccc(F)cc1	3%	.	.	.	-10%	-6%
COc1ccc(-c2nc(SCC(=O)Nc3nccs3)c(-c3ccc(Cl)cc3)[nH]2)cc1	3%	-19%	-14%	6%	5%	0%
CCS(=O)(=O)N1N=C(c2ccc(C)cc2)CC1c1cc2ccc(OC)cc2nc1Cl (stereo unspecified)	-9%	.	.	.	40µM*	?
COc1ccc(CCCC(=O)NC2CCCCC2C)c(C)c1 (stereo unspecified)	-13%	-13%[46.1 µM]	3.5µM*	16µM*	-3%	-2%
Cc1c(C(=O)NCc2ccc(OC(C)C)cc2)sc2ncnc(N(C)C3CCCCC3)c12	-7%	.	.	.	-4%	-10%
Cc1cccc2[nH]c3c(N4CC=C(c5ccc(F)cc5)CC4)ncnc3c12	?	31%	.	-19%	?	14µM*[quencher]
COc1ccc(/C=N/N=C2\SC(CC(=O)O)C(=O)N2c2ccccc2)c(OC)c1 (stereo unspecified)	2%	-16%	-18%	20µM*	1%	5%
C=CCNC(=O)/C(C#N)=C/c1c(N(Cc2ccccc2)Cc2ccccc2)nc2ccccn2c1=O	-16%	?	-18%	7.1µM*	-6%	-18%
CCCCn1c(CCn2nc(C)c(Br)c2C)n[nH]c1=S	-5%	-8%[46.1 µM]	22µM*	-10%	6%	-7%
O=C(O)c1ccc2c(c1)C(=O)N(CCC1=CCCCC1)C2=O	-5%	-15%[46.1 µM]	-18%	-10%	3%	-1%
Cc1cccc(Nc2cc(Cl)nc(SCC(=O)O)n2)c1C	-4%	.	25µM*!	10µM*!	3%	-3%
CC(=O)N1N=C(c2ccco2)CC1c1cccs1 (stereo unspecified)	?	-5%[46.1 µM]	-15%	3.5µM*	?	-17%
CCc1nn2c(=O)cc(COc3ccc(/C=C4\C(=N)N5N=C(C)SC5=NC4=O)cc3)nc2s1	13µM*	-49%	.	8.9µM*	0%	-17%
O=C(NCCc1ccc(Cl)cc1)c1ccc2c(c1)N(Cc1ccccc1)C(=O)CS2	-3%	.	.	.	-5%	?
COc1ccc(N2CCN(C(=O)C3CCN(S(=O)(=O)c4cnc[nH]4)CC3)CC2)cc1	-8%	.	.	.	6%	-9%
CN(C(=O)c1c(Br)cnn1C)C12CC3CC(CC(C3)C1)C2	-16%	-2%	3%	-1%	-6%	-14%
Cc1ccc(-c2[nH]c3ccccc3c2SCCNC(=O)c2ccc(S(=O)(=O)N3CCOCC3)cc2)cc1	-4%	-24%	-11%	-13%	2%	3.5µM*[quencher]
SMILES	Tau ThT inhib	NPSR antag	HPGD block	ALDH1A1 inh	Tau FP inhib	Tau fluor counter
BrC(=C\c1ccccc1)/C=N/Nc1nc(N2CCOCC2)nc(N2CCOCC2)n1	?	-16%	16µM*	0%	-3%	-18%
O=[N+]([O-])c1cccc(/C=N/Nc2ccccn2)c1	?	14%	.	5%	1%	-7%
COc1ccc(CCC(C)Nc2cccc(F)c2)cc1 (stereo unspecified)	12%	-18%[46.1 µM]	-18%	10µM*	2%	10%
CC(C)(C)C(=O)Nc1ccc2nc(SCC(=O)N3CCCC3)sc2c1	-5%	.	.	.	6%	-5%
COCCNC(=O)c1ccc2ccccc2n1	-1%	7%[46.1 µM]	22µM*	?	-3%	-2%
COc1ccc(C2C(C(=O)NCc3ccco3)CCC(=O)N2c2ccc(OC)cc2)cc1 (stereo unspecified)	-5%	-2%[46.1 µM]	3%	11µM*	-6%	-7%
CN1CCN(NS(=O)(=O)c2cccs2)CC1	13µM*	12%	-7%	?	?	-17%
COc1ccc(C(=O)N/N=C/c2ccc(OC(=O)c3cccc4ccccc34)c([N+](=O)[O-])c2)cc1	5µM*	-15%[46.1 µM]	-5%	0%	-2%	?
CC(=O)c1ccc(NS(=O)(=O)Cc2ccccc2)cc1	9%	-11%[46.1 µM]	25µM*	-4%	-2%	4%
CC1CCN(CCCCOc2ccc([N+](=O)[O-])cc2)CC1	-5%	-9%[46.1 µM]	.	7%	-4%	-8%
CCCC(=O)C1=C(c2ccc(C)cc2)N(C(=O)CCC)n2cnnc2S1	16µM*	.	.	.	-14%	?
COc1cc(C2c3c(-c4ccccc4O)n[nH]c3C(=O)N2Cc2ccco2)ccc1OCC(C)C (stereo unspecified)	-3%	.	.	.	?	?
O=C(NC1CCCC1)C(c1ccc(F)cc1)N(Cc1ccc(F)cc1)C(=O)c1ccn[nH]1 (stereo unspecified)	-1%	-19%[46.1 µM]	-8%	15%	7%	-3%
Cc1ccc(NCCC(=O)c2cccs2)cc1Cl	-13%	6%[46.1 µM]	-7%	2.5µM*	4%	-16%
COc1ccc(NC(=O)Cn2nnc(C(=O)NCc3ccccc3Cl)c2N)cc1Cl	1%	.	.	.	-13%	-5%
CCOc1ccc(NC(=O)Cn2c(=O)n(Cc3nc(-c4ccccc4)no3)c(=O)c3ccccc32)cc1	?	.	.	.	?	-1%
CCOc1ccc(N(C)S(=O)(=O)c2ccc(C)c(C(=O)OCC(=O)c3c[nH]c4ccccc34)c2)cc1	3%	-43%	.	0%	8.9µM*	?
Clc1ccc(-c2csc(NNC3=NCCCCC3)n2)cc1	32µM*	-4%[46.1 µM]	?	?	?	?
COc1ccc(C(=O)OCc2cc(=O)n3nc(-c4cccs4)sc3n2)cc1	?	.	.	.	-13%	-6%
